{"source": "PubChem BioAssay (NCATS)", "key": {"[1]": {"biological_target": "Luciferin 4-monooxygenase (Photinus pyralis) (UniProt P08659)", "experiment": "Primary firefly luciferase (FLuc) qHTS assay for identification of artifact compounds. (AID 1845220); further: nearly all actives have a fitted effect of over 60% in size", "conditions": "purified firefly luciferase, luminescence, 5 min; series mostly up to 54.1 µM", "summary_of_the_method": "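Reaction readout was CCD-imaged luminescence, taken 5 min after adding 10 nM purified firefly enzyme to compound-treated wells holding 10 uM luciferin and ATP in pH 7.6 buffer.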"}, "[2]": {"experiment": "Primary fluorescence-based thiol-reactive (MSTI) qHTS assay for identification of artifact compounds. (AID 1845221); further: nearly all actives have a fitted effect of over 65% in size; further: potency means the concentration at half of the fitted maximal effect", "conditions": "MSTI thiol-reactivity probe, 1 h; series mostly up to 53.8 µM", "summary_of_the_method": "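Probe: MSTI 4 uM, PBS pH 7.4, 2% DMSO. Incubation 1 h, RT, light-protected. Readout fluorescence 525/598 nm.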"}, "[3]": {"system": "Nanoluciferase (engineered Oplophorus gracilirostris luciferase)", "experiment": "Primary Nanoluciferase (NLuc) qHTS assay for identification of artifact compounds. (AID 1845222)", "conditions": "NLuc-conditioned medium, Nano-Glo luminescence, 5 min; series mostly up to 54.1 µM", "summary_of_the_method": "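Concentration-response data were obtained by luminescence after 5 min with Nano-Glo substrate at 1:100. The enzyme was diluted S16 NLuc-expressing cell medium, preincubated with compound for 15 min at RT. Curves were fitted with a 4-parameter Hill model.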"}, "[4]": {"experiment": "Primary redox qHTS assay for identification of artifact compounds. (AID 1845223)", "conditions": "Amplex Red/HRP redox cycling with DTT, fluorescence; series mostly up to 53.8 µM", "summary_of_the_method": "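Amplex Red (25 uM) and HRP (250 mU/mL) in HBSS, with compounds for 15 min, then 250 uM DTT for 30 min, room temperature, dark. Fluorescence 525/598 nm read; normalized to DMSO and 10 uM DA3003; Hill fit.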"}, "[5]": {"biological_target": "Cytochrome P450 3A4 (Homo sapiens) (UniProt P08684)", "sequence (P08684 whole entry, looked up)": "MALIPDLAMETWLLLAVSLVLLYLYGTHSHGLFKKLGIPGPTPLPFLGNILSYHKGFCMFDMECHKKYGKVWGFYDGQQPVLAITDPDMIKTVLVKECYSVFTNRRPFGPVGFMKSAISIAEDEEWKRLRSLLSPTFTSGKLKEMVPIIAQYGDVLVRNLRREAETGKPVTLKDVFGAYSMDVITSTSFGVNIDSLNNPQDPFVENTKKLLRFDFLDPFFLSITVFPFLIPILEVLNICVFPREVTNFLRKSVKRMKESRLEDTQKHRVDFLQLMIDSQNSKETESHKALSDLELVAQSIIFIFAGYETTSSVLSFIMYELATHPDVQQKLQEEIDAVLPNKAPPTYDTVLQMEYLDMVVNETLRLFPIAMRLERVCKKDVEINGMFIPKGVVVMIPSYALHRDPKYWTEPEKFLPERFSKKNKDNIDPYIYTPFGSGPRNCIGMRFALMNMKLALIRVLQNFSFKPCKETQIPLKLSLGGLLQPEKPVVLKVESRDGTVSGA", "experiment": "qHTS for inhibitors of CYP3A4 against the NCATS DSHEA and TCM libraries (AID 1919971)", "conditions": "recombinant CYP3A4 enzyme activity, luminescence qHTS; series mostly up to 34.1 µM", "summary_of_the_method": "(§1)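 Light output from converted D-luciferin reports remaining CYP activity. Compounds preincubate with enzyme and substrate for 15 min; NADPH regeneration (1x final) runs the reaction for 30-45 min.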"}, "[6]": {"biological_target": "Cytochrome P450 2D6 (Homo sapiens) (UniProt P10635)", "sequence (P10635 whole entry, looked up)": "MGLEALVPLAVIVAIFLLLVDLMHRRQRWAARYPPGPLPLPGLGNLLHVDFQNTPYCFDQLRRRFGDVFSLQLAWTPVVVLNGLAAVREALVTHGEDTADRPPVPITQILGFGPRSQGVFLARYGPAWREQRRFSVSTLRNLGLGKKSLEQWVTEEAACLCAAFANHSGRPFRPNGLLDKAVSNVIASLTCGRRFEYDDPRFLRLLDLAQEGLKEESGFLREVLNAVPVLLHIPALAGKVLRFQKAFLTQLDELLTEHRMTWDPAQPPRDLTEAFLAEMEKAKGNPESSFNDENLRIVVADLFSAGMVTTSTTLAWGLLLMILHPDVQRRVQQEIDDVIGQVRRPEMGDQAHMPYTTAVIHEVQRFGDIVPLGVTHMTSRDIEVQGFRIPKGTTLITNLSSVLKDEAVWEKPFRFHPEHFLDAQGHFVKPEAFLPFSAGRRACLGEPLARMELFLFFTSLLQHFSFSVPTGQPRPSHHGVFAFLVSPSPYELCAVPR", "experiment": "qHTS for inhibitors of CYP2D6 against the NCATS DSHEA and TCM libraries (AID 1919972)", "conditions": "CYP2D6 enzymatic inhibition, luminescence qHTS; series mostly up to 34.1 µM", "summary_of_the_method": "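Steps: enzyme plus luciferin substrate dispensed; test substances pinned; 15 min RT; 1x NADPH regenerating solution added, 30–45 min RT protected from light; detection reagent, 30 min RT; luminescence measured. Minus-enzyme wells as background.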"}, "[7]": {"biological_target": "Cytochrome P450 2C9 (Homo sapiens) (UniProt P11712)", "sequence (P11712 whole entry, looked up)": "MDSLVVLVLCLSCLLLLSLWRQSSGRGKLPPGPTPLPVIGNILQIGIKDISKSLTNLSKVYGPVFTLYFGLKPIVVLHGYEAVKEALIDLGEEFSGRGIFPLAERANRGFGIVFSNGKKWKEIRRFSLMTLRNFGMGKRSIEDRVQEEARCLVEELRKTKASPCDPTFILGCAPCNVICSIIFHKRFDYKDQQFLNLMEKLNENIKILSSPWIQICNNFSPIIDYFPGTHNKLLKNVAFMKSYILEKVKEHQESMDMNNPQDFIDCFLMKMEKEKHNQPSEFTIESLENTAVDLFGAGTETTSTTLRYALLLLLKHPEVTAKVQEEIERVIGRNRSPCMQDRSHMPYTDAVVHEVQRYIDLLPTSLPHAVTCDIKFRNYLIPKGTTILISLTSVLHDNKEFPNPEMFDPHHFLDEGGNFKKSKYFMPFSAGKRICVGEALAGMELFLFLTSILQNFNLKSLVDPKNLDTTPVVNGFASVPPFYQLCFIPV", "experiment": "qHTS for inhibitors of CYP2C9 against the NCATS DSHEA and TCM libraries (AID 1919973)", "conditions": "recombinant CYP2C9 enzyme activity, luminescence; series mostly up to 34.1 µM", "summary_of_the_method": "as §1"}, "[8]": {"biological_target": "Cytochrome P450 2C19 (Homo sapiens) (UniProt P33261)", "sequence (P33261 whole entry, looked up)": "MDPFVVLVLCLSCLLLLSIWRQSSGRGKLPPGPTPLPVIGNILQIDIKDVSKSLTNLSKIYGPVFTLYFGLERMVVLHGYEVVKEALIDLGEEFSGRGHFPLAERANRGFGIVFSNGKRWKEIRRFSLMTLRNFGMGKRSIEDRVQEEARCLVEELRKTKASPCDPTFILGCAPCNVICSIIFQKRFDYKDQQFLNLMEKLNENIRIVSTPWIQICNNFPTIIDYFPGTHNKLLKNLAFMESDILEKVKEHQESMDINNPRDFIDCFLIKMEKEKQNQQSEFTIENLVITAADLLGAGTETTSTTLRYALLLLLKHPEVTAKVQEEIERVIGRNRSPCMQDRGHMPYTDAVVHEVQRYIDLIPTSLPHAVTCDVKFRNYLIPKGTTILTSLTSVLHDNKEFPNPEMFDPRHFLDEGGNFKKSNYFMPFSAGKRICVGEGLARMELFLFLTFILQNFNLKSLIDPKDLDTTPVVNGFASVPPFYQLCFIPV", "experiment": "qHTS for inhibitors of CYP2C19 against the NCATS DSHEA and TCM libraries (AID 1919974)", "conditions": "CYP2C19 enzyme inhibition, luminescence qHTS; series mostly up to 34.1 µM", "summary_of_the_method": "as §1"}, "[9]": {"experiment": "KB-3-1 P-gp reporter qHTS against the NCATS DSHEA and TCM libraries (AID 1919975)", "conditions": "KB-3-1 parental cells, CellTiter-Glo luminescence viability, 72 h; series mostly up to 26.1 µM", "summary_of_the_method": "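KB-3-1 parental line, 1536-well qHTS: cells seeded, ~4 h attachment, pintool compound addition, ~72 h at 37C, then CellTiter-Glo, 30 min RT, luminescence. Concentration-response format.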"}, "[10]": {"biological_target": "Cytochrome P450 1A2 (Homo sapiens) (UniProt P05177)", "sequence (P05177 whole entry, looked up)": "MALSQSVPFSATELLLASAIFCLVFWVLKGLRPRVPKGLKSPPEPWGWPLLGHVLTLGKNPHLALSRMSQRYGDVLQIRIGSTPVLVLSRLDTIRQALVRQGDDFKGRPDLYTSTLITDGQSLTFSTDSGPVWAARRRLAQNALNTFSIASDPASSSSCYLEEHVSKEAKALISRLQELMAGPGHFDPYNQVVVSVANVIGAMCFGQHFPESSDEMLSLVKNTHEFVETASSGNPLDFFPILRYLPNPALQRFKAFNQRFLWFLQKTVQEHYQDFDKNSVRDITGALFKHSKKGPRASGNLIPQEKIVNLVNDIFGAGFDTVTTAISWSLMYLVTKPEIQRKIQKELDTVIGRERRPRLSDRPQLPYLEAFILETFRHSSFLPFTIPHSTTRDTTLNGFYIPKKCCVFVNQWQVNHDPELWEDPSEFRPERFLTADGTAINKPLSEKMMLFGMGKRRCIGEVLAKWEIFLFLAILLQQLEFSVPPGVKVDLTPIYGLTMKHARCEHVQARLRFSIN", "experiment": "qHTS for inhibitors of CYPIA2 against the NCATS DSHEA and TCM libraries (AID 1919976)", "conditions": "recombinant CYP1A2 enzyme activity, luminescence; series mostly up to 37 µM", "summary_of_the_method": "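In this quantitative HTS, inhibition of recombinant human CYP1A2 was measured as loss of luciferin-derived luminescence. Turnover ran 30-45 min at RT after NADPH regeneration solution was added.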"}}, "note": "Unmarked numbers belong to inactive results. Results filed as inconclusive are left out. Entries that show only a call come without a potency. The source made the active and inactive calls. The call rests on the fitted dose curve; in most records, active means well fitted curve in the direction sought with a large enough effect; inconclusive means small, poorly fitted or top-dose-only effect, or another doubt; inactive means no such curve, though single readings can be large; an effect the other way counts as inactive or inconclusive."}
{"compound": "Cc1cccc(N(C)C(=S)Oc2ccc3c(c2)CCC3)c1", "values": [{"measurement": "Potency", "setting": "[1]", "value": "inactive"}, {"measurement": "Potency", "setting": "[2]", "value": "inactive"}, {"measurement": "Potency", "setting": "[3]", "value": "inactive"}, {"measurement": "outcome", "setting": "[4]", "value": "inactive"}]}
{"compound": "CC(C(O)c1ccccc1)N(C)CCOC(c1ccccc1)c1ccccc1", "note": "(stereo not given)", "values": [{"measurement": "Potency", "setting": "[1]", "value": "inactive"}, {"measurement": "Potency", "setting": "[2]", "value": "inactive"}, {"measurement": "Potency", "setting": "[3]", "value": "inactive"}, {"measurement": "outcome", "setting": "[4]", "value": "inactive"}]}
{"compound": "CC1c2ccccc2CN1NC(=O)c1ccc(Cl)c(S(N)(=O)=O)c1", "note": "(stereo not given)", "values": [{"measurement": "Potency", "setting": "[1]", "value": "inactive"}, {"measurement": "Potency", "setting": "[2]", "value": "inactive"}, {"measurement": "outcome", "setting": "[4]", "value": "inactive"}]}
{"compound": "O=C(CCCCCCCCC#CI)Oc1ccccc1", "values": [{"measurement": "Potency", "setting": "[1]", "value": "inactive"}, {"measurement": "Potency", "setting": "[2]", "value": "inactive"}, {"measurement": "outcome", "setting": "[4]", "value": "inactive"}]}
{"compound": "CC1CC(=O)NN=C1c1ccc(NCC(C)(C)NCC(O)COc2cc(Cl)ccc2C#N)cc1", "note": "(stereo not given)", "values": [{"measurement": "Potency", "setting": "[1]", "value": "inactive"}, {"measurement": "Potency", "setting": "[3]", "value": "inactive"}, {"measurement": "outcome", "setting": "[4]", "value": "inactive"}]}
{"compound": "O=[N+]([O-])c1nccn1CO[C@@H](CO)[C@H](O)CO", "values": [{"measurement": "Potency", "setting": "[1]", "value": "inactive"}, {"measurement": "Potency", "setting": "[2]", "value": "inactive"}, {"measurement": "Potency", "setting": "[3]", "value": "inactive"}, {"measurement": "outcome", "setting": "[4]", "value": "inactive"}]}
{"compound": "O=[N+]([O-])c1ccc(-c2nc(-c3ccc(F)cc3)c(-c3ccncc3)[nH]2)cc1", "values": [{"measurement": "Potency", "setting": "[1]", "value": "inactive"}, {"measurement": "Potency", "setting": "[3]", "value": "inactive"}, {"measurement": "outcome", "setting": "[4]", "value": "inactive"}]}
{"compound": "CN(C)C(=O)CNC(=O)Cc1ccccc1", "values": [{"measurement": "Potency", "setting": "[1]", "value": "inactive"}, {"measurement": "Potency", "setting": "[2]", "value": "inactive"}, {"measurement": "Potency", "setting": "[3]", "value": "inactive"}, {"measurement": "outcome", "setting": "[4]", "value": "inactive"}]}
{"compound": "CC(=O)[C@H]1CC[C@H]2[C@@H]3C=CC4=CC(=O)CC[C@@]4(C)[C@@H]3CC[C@]12C", "values": [{"measurement": "Potency", "setting": "[1]", "value": "inactive"}, {"measurement": "Potency", "setting": "[2]", "value": "inactive"}, {"measurement": "Potency", "setting": "[3]", "value": "inactive"}, {"measurement": "outcome", "setting": "[4]", "value": "inactive"}]}
{"compound": "O=C(O)Cc1ccccc1Oc1ccc(Cl)cc1Cl", "values": [{"measurement": "Potency", "setting": "[1]", "value": "inactive"}, {"measurement": "Potency", "setting": "[2]", "value": "inactive"}, {"measurement": "outcome", "setting": "[4]", "value": "inactive"}]}
{"compound": "COC(=O)C1=CO[C@@H](O)[C@@H]2C(CO)=CC[C@H]12", "values": [{"measurement": "Potency", "setting": "[1]", "value": "inactive"}, {"measurement": "Potency", "setting": "[2]", "value": "13.4 µM (active)"}, {"measurement": "Potency", "setting": "[3]", "value": "inactive"}, {"measurement": "outcome", "setting": "[4]", "value": "inactive"}]}
{"compound": "CC(=O)OCC(=O)Nc1cc(C#N)cc(NC(=O)COC(C)=O)c1Cl", "values": [{"measurement": "Potency", "setting": "[1]", "value": "inactive"}, {"measurement": "Potency", "setting": "[2]", "value": "inactive"}, {"measurement": "Potency", "setting": "[3]", "value": "inactive"}, {"measurement": "outcome", "setting": "[4]", "value": "inactive"}]}
{"compound": "COc1ccccc1N1CCN(CCN2C(=O)CC3(CCCC3)CC2=O)CC1", "values": [{"measurement": "Potency", "setting": "[1]", "value": "inactive"}, {"measurement": "Potency", "setting": "[2]", "value": "inactive"}, {"measurement": "Potency", "setting": "[3]", "value": "inactive"}, {"measurement": "outcome", "setting": "[4]", "value": "inactive"}]}
{"compound": "CCC(C(=O)NC(=O)NC(C)=O)c1ccccc1", "note": "(stereo not given)", "values": [{"measurement": "Potency", "setting": "[1]", "value": "inactive"}, {"measurement": "Potency", "setting": "[2]", "value": "inactive"}, {"measurement": "Potency", "setting": "[3]", "value": "inactive"}, {"measurement": "outcome", "setting": "[4]", "value": "inactive"}]}
{"compound": "C[N+](C)(C)CCO", "values": [{"measurement": "outcome", "setting": "[5]", "value": "inactive"}, {"measurement": "outcome", "setting": "[6]", "value": "inactive"}, {"measurement": "outcome", "setting": "[7]", "value": "inactive"}, {"measurement": "Potency", "setting": "[8]", "value": "inactive"}, {"measurement": "outcome", "setting": "[9]", "value": "inactive"}, {"measurement": "Potency", "setting": "[10]", "value": "inactive"}]}
{"compound": "N[C@@H](Cn1ccc(=O)c(O)c1)C(=O)O", "values": [{"measurement": "activity change, negative = inhibition", "setting": "[1]", "value": "-9.21% [at 6.45 µM]"}, {"measurement": "activity, negative = inhibition", "setting": "[3]", "value": "-6.53% [at 6.45 µM]"}, {"measurement": "redox activity (% of DA3003)", "setting": "[4]", "value": "-4.94% [at 6.41 µM]"}]}
{"compound": "CN(CC1(C)CCCO1)S(=O)(=O)c1ccc(Cl)c(S(N)(=O)=O)c1", "note": "(stereo not given)", "values": [{"measurement": "Potency", "setting": "[1]", "value": "inactive"}, {"measurement": "Potency", "setting": "[2]", "value": "inactive"}, {"measurement": "Potency", "setting": "[3]", "value": "inactive"}, {"measurement": "outcome", "setting": "[4]", "value": "inactive"}]}
{"compound": "Cn1cc(S(C)=O)c(=O)c2ccc(F)cc21", "note": "(stereo not given)", "values": [{"measurement": "Potency", "setting": "[1]", "value": "inactive"}, {"measurement": "Potency", "setting": "[2]", "value": "inactive"}, {"measurement": "Potency", "setting": "[3]", "value": "inactive"}, {"measurement": "outcome", "setting": "[4]", "value": "inactive"}]}
{"compound": "CC(C)(C)c1nnc(NS(=O)(=O)c2ccccc2)s1", "values": [{"measurement": "Potency", "setting": "[1]", "value": "inactive"}, {"measurement": "Potency", "setting": "[2]", "value": "inactive"}, {"measurement": "outcome", "setting": "[4]", "value": "inactive"}]}
{"compound": "Cc1nn(-c2ccccc2)c(C)c1/C=N/N1CCN(Cc2ccccc2)CC1", "values": [{"measurement": "Potency", "setting": "[1]", "value": "inactive"}, {"measurement": "Potency", "setting": "[2]", "value": "inactive"}, {"measurement": "Potency", "setting": "[3]", "value": "inactive"}, {"measurement": "outcome", "setting": "[4]", "value": "inactive"}]}
